Source: the supplement of paper PMC10849652
Of roughly 7,900 targets only a part is listed; those with a hit were picked by preference. About 0.6% of all pairs of compound and target were hits.

compound: CC1=C(C(CC(=O)N1)C2=CC=C(C=C2)C(F)(F)F)C(=O)NC3=C(C=C4C(=C3)C=NN4)F; assay: log2 fold change, soluble protein after heating vs DMSO (PISA); higher = thermal stabilisation; K562 cells, 10 uM, 30 min; active = over 0.2 and 3.5 SD of the protein, either way, in both replicates (recomputed)
Summary of the method: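 Soluble protein was defined as the supernatant after 21,000xg for 90 min. It came from K562 cells at 2×10^6 cells/mL given 10 μM compound for 30 min, heated in aliquots for 3 min across 48°C-58°C, pooled, and extracted in PBS with 0.5% NP-40 at 4°C, and was quantified by TMTpro 16plex LC-MS/MS with equalised channel sums. Thermal stability against control samples, from duplicates, is reported as log2 fold change.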

Sequence of UniProt O43861 (O43861 whole entry, looked up): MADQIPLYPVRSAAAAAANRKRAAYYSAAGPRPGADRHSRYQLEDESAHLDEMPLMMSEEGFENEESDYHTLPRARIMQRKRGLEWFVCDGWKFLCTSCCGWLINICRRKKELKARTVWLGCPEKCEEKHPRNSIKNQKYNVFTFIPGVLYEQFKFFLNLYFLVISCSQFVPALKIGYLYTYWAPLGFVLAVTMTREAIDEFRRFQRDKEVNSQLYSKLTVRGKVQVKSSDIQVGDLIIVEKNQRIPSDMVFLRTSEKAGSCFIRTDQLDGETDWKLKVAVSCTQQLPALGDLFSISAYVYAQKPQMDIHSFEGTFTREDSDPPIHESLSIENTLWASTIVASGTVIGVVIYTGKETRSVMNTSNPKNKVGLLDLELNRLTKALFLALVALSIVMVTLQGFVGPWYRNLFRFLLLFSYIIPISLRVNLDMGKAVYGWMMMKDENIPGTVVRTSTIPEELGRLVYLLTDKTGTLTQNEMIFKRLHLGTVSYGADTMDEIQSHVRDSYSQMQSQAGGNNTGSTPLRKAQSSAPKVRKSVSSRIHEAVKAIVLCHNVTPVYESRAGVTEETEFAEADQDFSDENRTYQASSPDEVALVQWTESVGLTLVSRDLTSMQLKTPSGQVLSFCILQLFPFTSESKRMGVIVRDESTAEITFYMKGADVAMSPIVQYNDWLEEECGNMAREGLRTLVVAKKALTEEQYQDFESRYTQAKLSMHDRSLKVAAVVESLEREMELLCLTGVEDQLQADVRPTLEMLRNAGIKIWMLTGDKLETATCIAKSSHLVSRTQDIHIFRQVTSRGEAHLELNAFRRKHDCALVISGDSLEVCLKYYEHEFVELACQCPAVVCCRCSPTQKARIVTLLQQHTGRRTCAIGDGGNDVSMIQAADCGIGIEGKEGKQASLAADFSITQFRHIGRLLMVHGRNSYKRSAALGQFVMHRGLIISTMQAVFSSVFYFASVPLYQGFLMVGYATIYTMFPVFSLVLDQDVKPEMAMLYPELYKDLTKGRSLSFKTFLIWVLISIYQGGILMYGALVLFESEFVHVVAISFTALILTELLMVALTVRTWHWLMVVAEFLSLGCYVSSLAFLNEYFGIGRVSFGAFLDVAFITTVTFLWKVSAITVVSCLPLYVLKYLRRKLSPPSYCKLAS
Sequence of UniProt Q9Y6D6 (Q9Y6D6 whole entry, looked up): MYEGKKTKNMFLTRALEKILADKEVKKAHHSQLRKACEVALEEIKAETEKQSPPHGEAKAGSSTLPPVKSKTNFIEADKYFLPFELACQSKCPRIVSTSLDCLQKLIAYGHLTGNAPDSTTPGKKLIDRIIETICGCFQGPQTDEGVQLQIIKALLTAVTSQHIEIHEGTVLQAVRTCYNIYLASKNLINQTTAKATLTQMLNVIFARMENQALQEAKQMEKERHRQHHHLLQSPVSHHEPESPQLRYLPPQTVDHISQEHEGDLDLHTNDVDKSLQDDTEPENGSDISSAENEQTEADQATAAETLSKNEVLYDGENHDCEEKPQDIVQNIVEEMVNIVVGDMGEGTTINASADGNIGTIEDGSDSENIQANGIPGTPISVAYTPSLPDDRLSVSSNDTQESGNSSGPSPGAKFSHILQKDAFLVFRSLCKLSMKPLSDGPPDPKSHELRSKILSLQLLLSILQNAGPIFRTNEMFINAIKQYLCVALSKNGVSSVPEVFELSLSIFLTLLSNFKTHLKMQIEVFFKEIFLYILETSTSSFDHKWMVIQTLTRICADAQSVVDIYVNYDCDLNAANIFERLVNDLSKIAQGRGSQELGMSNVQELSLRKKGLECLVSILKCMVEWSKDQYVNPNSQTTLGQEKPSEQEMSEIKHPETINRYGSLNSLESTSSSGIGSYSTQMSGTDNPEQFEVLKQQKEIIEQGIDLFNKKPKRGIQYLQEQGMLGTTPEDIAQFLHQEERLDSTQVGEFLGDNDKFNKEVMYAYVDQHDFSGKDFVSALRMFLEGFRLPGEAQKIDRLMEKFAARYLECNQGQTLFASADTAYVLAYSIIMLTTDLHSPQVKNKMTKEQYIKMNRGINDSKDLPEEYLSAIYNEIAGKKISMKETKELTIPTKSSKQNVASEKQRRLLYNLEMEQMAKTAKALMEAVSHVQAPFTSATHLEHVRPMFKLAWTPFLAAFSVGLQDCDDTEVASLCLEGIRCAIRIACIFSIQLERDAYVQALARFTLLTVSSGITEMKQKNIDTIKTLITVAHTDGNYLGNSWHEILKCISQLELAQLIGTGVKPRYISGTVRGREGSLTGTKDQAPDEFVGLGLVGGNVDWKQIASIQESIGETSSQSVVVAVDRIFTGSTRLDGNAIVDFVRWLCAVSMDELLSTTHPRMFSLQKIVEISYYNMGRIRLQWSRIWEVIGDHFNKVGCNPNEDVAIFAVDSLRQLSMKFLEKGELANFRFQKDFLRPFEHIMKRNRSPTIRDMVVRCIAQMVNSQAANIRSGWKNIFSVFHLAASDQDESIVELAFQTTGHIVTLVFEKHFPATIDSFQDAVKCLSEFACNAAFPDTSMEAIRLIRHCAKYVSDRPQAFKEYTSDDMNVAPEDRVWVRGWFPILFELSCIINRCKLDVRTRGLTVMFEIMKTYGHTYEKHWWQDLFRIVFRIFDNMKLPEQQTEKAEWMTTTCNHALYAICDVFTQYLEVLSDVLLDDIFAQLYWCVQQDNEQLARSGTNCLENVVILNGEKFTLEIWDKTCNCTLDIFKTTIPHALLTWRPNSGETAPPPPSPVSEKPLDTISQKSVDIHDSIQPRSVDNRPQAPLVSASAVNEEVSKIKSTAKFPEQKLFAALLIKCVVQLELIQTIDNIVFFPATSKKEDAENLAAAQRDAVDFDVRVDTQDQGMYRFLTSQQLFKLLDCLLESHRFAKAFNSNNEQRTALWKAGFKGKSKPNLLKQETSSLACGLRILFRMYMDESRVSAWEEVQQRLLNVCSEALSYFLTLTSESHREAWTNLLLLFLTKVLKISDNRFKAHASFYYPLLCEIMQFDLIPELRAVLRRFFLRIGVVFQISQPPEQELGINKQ
Sequence of UniProt Q9ULC5 (Q9ULC5 whole entry, looked up): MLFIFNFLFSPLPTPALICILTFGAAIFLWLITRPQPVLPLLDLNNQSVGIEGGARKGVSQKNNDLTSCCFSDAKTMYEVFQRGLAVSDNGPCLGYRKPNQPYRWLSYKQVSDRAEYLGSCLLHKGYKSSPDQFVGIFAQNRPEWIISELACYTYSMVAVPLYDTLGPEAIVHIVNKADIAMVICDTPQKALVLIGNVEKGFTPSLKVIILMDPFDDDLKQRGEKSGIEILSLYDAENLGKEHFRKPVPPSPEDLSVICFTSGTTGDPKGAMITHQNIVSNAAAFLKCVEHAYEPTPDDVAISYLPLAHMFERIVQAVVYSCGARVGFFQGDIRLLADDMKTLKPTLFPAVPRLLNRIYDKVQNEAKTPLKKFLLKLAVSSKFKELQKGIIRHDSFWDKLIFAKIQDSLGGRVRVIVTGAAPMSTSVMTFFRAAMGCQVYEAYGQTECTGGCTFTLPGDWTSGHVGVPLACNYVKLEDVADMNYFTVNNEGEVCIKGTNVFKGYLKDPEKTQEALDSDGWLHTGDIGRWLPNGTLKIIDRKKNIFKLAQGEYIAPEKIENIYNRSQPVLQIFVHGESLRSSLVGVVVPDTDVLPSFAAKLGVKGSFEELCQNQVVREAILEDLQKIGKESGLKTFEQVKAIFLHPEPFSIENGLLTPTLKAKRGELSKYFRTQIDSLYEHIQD
Sequence of UniProt P17707 (P17707 whole entry, looked up): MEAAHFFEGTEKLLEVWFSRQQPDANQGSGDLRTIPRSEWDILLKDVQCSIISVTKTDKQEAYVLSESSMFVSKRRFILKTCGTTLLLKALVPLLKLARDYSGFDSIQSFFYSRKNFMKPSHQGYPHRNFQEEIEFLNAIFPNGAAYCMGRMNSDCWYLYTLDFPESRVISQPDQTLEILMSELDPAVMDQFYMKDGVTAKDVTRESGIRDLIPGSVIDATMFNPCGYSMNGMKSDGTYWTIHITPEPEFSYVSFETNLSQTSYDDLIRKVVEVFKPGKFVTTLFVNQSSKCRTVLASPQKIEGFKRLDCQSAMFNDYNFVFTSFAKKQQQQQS
Sequence of UniProt P33121 (P33121 whole entry, looked up): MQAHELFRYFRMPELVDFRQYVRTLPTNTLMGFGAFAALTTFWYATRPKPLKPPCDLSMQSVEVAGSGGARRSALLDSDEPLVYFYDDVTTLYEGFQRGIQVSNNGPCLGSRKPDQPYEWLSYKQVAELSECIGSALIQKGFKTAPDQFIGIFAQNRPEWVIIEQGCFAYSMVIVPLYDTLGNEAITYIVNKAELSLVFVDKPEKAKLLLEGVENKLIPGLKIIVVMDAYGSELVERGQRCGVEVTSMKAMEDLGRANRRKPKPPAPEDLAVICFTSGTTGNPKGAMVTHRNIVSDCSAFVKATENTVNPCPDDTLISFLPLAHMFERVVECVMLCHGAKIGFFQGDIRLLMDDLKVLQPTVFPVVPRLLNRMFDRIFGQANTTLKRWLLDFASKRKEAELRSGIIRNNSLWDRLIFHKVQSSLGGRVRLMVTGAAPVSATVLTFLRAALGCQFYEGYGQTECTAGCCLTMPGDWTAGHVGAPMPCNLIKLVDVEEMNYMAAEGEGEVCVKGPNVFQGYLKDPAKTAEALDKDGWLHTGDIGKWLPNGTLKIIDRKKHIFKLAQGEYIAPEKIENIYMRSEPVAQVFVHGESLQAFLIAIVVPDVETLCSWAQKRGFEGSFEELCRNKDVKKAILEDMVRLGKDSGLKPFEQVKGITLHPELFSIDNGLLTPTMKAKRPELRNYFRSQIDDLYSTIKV
Sequence of UniProt P21283 (P21283 whole entry, looked up): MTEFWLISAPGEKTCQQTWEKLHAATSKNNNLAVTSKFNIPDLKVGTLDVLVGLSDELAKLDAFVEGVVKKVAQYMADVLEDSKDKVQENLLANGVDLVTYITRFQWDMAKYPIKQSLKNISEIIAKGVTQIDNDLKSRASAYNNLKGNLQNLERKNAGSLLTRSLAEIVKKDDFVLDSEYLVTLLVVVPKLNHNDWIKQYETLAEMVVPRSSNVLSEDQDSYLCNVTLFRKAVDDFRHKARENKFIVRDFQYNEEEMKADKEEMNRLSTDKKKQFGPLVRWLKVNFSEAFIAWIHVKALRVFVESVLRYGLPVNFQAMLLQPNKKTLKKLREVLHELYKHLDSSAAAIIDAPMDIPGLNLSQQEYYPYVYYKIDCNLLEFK

Row | Target | log2 fold change
1 | AHSA1 (UniProt O95433) | 0.003 (inactive)
2 | AARS2 (UniProt Q5JTZ9) | 0.002 (inactive)
3 | APOB (UniProt P04114) | 0.066 (inactive)
4 | ABCA4 (UniProt P78363) | -0.05 (inactive)
5 | ANAPC2 (UniProt Q9UJX6) | -0.044 (inactive)
6 | ATP12A isoform 2 (UniProt P54707) | -0.02 (inactive)
7 | BRD8 (UniProt Q9H0E9) | 0.03 (inactive)
8 | ATP6V1C1 (UniProt P21283) | 0.032 (inactive)
9 | BMP2K (UniProt Q9NSY1) | 0.023 (inactive)
10 | ALDH9A1 isoform 3 (UniProt P49189) | 0.028 (inactive)
11 | ARFGAP2 (UniProt Q8N6H7) | -0.006 (inactive)
12 | BRAP (UniProt Q7Z569) | 0.026 (inactive)
13 | AP2S1 (UniProt P53680) | -0.009 (inactive)
14 | AHCYL1 (UniProt O43865) | -0.033 (inactive)
15 | ADAM15 (UniProt Q13444) | 0.027 (inactive)
16 | BUB1B isoform 3 (UniProt O60566) | -0.011 (inactive)
17 | AP2A1 (UniProt O95782) | 0.01 (inactive)
18 | BPHL (UniProt Q86WA6) | 0.016 (inactive)

Row | Target | log2 fold change
19 | ARAF (UniProt P10398) | -0.018 (inactive)
20 | ATAD3B (UniProt Q5T9A4) | 0.077 (inactive)
21 | ATG9A (UniProt Q7Z3C6) | -0.003 (inactive)
22 | AURKA (UniProt O14965) | 0.001 (inactive)
23 | BID isoform 2 (UniProt P55957) | -0.047 (inactive)
24 | ATP9B (UniProt O43861) | -0.004 (inactive)
25 | ARFGEF1 (UniProt Q9Y6D6) | -0.065 (inactive)
26 | ATP6V0A1 isoform 3 (UniProt Q93050) | 0.067 (inactive)
27 | AMD1 (UniProt P17707) | 0.04 (inactive)
28 | ATL2 (UniProt Q8NHH9) | -0.016 (inactive)
29 | ALDH18A1 (UniProt P54886) | -0.059 (inactive)
30 | ACTR1B (UniProt P42025) | -0.099 (inactive)
31 | BZW2 (UniProt Q9Y6E2) | -0.005 (inactive)
32 | ACSL5 isoform 3 (UniProt Q9ULC5) | 0.049 (inactive)
33 | ACSL1 (UniProt P33121) | 0.058 (inactive)
34 | ATIC (UniProt P31939) | -0.023 (inactive)
35 | ADD1 isoform 3 (UniProt P35611) | -0.004 (inactive)
36 | ACAD9 (UniProt Q9H845) | -0.012 (inactive)
